Laboratory results: PubChem BioAssay (NCI)
Several values for one entry are separate records, joined by “and”; a condition that tells them apart may be missing. Equal entries are not always repeated. This is part of a sample that, as a whole, favours compounds with a hit. Of some 79,000 tested, about 15% had one in any assay. Unmarked numbers belong to inactive results. Activity calls are given as the source filed them. Cut-off read from the data, not from the text of the source: active = growth inhibition above about 70%; inactive = the rest.

Tests used:
[1] = NCI Yeast Anticancer Drug Screen. Data for the rad50 strain (AID 155);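 note: 0% = growth of vehicle-only cultures of the same strain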; details: S. cerevisiae rad50 strain growth inhibition, stronger effect = higher value
Summary of the method: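 Yeast carrying a defined DNA repair defect were exposed to test compounds, and growth was compared with vehicle-treated controls to give percent inhibition.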

[2] = NCI Yeast Anticancer Drug Screen. Data for the mec2-1 strain (AID 157); details: S. cerevisiae mec2-1 strain, stronger effect = higher value
Summary of the method: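 Test agents were screened against the mec2-1 yeast strain, with defined DNA repair or cell cycle alteration. Growth was scored as inhibition against vehicle-only controls.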

[3] = NCI Yeast Anticancer Drug Screen. Data for the sgs1 mgt1 strain (AID 161);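 note: 0% = growth of cultures given vehicle only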; details: S. cerevisiae sgs1 mgt1 strain, stronger effect = higher value
Summary of the method: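 Genetically altered yeast, compound exposure, growth inhibition relative to vehicle.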

[4] = NCI Yeast Anticancer Drug Screen. Data for the cln2 rad14 strain (AID 165);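 note: 0% = growth equal to vehicle treated cultures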; details: S. cerevisiae cln2 rad14 strain, stronger effect = higher value
Summary of the method: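 Growth of compound-exposed yeast (cln2 rad14 genotype) measured and expressed as inhibition relative to vehicle.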

[5] = NCI Yeast Anticancer Drug Screen. Data for the bub3 strain (AID 167); details: S. cerevisiae bub3 mutant strain, stronger effect = higher value
Summary of the method: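 Compounds were applied to a genetically altered yeast strain carrying a cell-cycle control defect. Growth inhibition was scored against vehicle-treated controls.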

[6] = NCI Yeast Anticancer Drug Screen. Data for the mlh1 rad18 strain (AID 175); details: S. cerevisiae mlh1 rad18 strain growth inhibition, stronger effect = higher value
Summary of the method: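 In this whole-cell yeast screen, a strain with altered DNA damage repair is challenged with compound, and its growth is measured against matched vehicle-treated controls.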

[7] = at 5.0 µM (retest, dose inferred, filed as 0.5)
[8] = at 50.0 µM (retest, dose inferred, filed as 5.0)

| Compound | growth inhibition [1, 7] | growth inhibition [1, 8] | growth inhibition [2, 7] | growth inhibition [2, 8] | growth inhibition ([2]; at 50.0 µM) | growth inhibition [3, 7] | growth inhibition [3, 8] | growth inhibition ([3]; at 50.0 µM) | growth inhibition [4, 7] | growth inhibition [4, 8] | growth inhibition ([4]; at 50.0 µM) | growth inhibition [5, 7] | growth inhibition [5, 8] | growth inhibition ([5]; at 50.0 µM) | growth inhibition [6, 7] | growth inhibition [6, 8] | growth inhibition ([6]; at 50.0 µM) | growth inhibition ([1]; at 50.0 µM) |
| --- | --- | --- | --- | --- | --- | --- | --- | --- | --- | --- | --- | --- | --- | --- | --- | --- | --- | --- |
| CN1c2ccccc2Sc2c1n[nH]c2-c1ccccc1 | -1% | 64% | -3% | 79% (active) | 96.1% (active) | 0% | 79% (active) | 98.8% (active) | 2% | 68% | 98% (active) | -1% | 95% (active) | 99% (active) | -4% | 91% (active) | 98.8% (active) |  |
| O=P(C(=S)Nc1ccccc1Cl)(c1ccccc1)c1ccccc1 | 15% | 96% (active) |  |  |  | -1% | 96% (active) | 92.8% (active) | -6% | 97% (active) | 87.5% (active) | -26% | 97% (active) | 89.2% (active) | -26% | 96% (active) | 89.2% (active) | 88.5% (active) |
| O=C1NC(=O)/C(=C/c2ccc(S(=O)(=O)N/N=C\C(O)C(O)C(O)C(O)CO)cc2)N1 (configuration not stated) |  |  |  |  | -3.7% and 38.8% and 12.5% |  |  | -19.6% and 19.2% and -13.3% |  |  | 2.3% and 4.95% and 8.9% |  |  | -17.4% and -6.2% and 3.65% |  |  | 15.4% and 28.7% and 13.4% | 3.55% and -20.8% and 1.5% |
| Nc1cn(C2OC(CC(c3ccccc3)(c3ccccc3)c3ccccc3)C(O)C2O)c(=O)[nH]c1=O (configuration not stated) | 99% (active) | 99% (active) |  |  |  | 99% (active) | 99% (active) | 42.1% | 96% (active) | 96% (active) | 37.5% | 66% | 66% | 46.5% | 97% (active) | 97% (active) | 34.6% | 39% |
| C/C(=N/NC(=S)N(C)C)c1ccccc1O | 2% | 13% |  |  |  | -43% | 16% | 52% | 18% | 3% | 77.9% (active) | -29% | 21% | 36.8% | -17% | 28% | 16.7% | -28.2% |
| CC(C)(C)C(=O)CC(=O)C(F)(F)C(F)(F)C(F)(F)F.CC(C)(C)C(=O)CC(=O)C(F)(F)C(F)(F)C(F)(F)F.CC(C)(C)C(=O)CC(=O)C(F)(F)C(F)(F)C(F)(F)F.[Gd] | -7% | 79% (active) |  |  |  | 3% | 82% (active) | 90.7% (active) | 9% | 87% (active) | 82.7% (active) | -17% | 96% (active) | 89.2% (active) | -7% | 93% (active) | 88.8% (active) | 89.3% (active) |
| O=C1C(Cl)=C(Cl)C(=C2C(Cl)=C(Cl)C(=O)C(Cl)=C2Cl)C(Cl)=C1Cl |  |  | 97% (active) | 100% (active) | 99.6% (active) | 91% (active) | 99% (active) | 99.5% (active) | 99% (active) | 99% (active) | 99% (active) | 79% (active) | 98% (active) | 99.5% (active) | 97% (active) | 99% (active) | 99.4% (active) |  |
| C=C1CC/C=C(/C(=O)O)CC[C@H]2[C@@H]1CC2(C)C | -5% | 58% |  |  |  | 3% | 68% | 57.4% | -6% | 50% | 53.6% | 0% | 78% (active) | 69.5% | -1% | 74% (active) | 53.2% | 63.6% |
| C[C@]12C[C@H](c3ccccc3)Nc3ccccc3N1C(c1ccccc1)=NO2 | 0% | 83% (active) |  |  |  | 21% | 80% (active) | 81.5% (active) | 9% | 74% (active) | 54.4% | 6% | 87% (active) | 67.4% | -8% | 88% (active) | 71% (active) | 64.5% |
| COc1cccc(C2c3cc4c(cc3OC(O)C2C)OCO4)c1O (configuration not stated) |  |  | -5% | 23% | 11.5% | 1% | 24% | -6.55% | 7% | 4% | 12.6% | -4% | 27% | 34.1% | -7% | 30% | 58% |  |
| O=C1CSC(c2ccc(Cl)cc2)N1c1ccc(-c2ccc(-n3c(-c4ccccc4)nc4ccccc4c3=O)cc2)cc1 (configuration not stated) |  |  |  |  |  | 9% | 65% | 84.2% (active) | -11% | 50% | 26.9% | -4% | 95% (active) | 84.8% (active) | -10% | 94% (active) | 87.5% (active) |  |
| OCC(O)C(O)C(O)C(O)C(O)CO (configuration not stated) |  |  |  |  | 0.1% and 6.15% and -9.7% |  |  | 16.6% and 21.1% and 25.2% |  |  | -45.4% and -8.8% and -1.35% |  |  | 17.6% and -3.1% and 37.1% |  |  | 10.2% and 22.1% and 10.4% | 1% and 8% and 21.3% |
| Brc1ccc(N=NN2CCCC2)cc1 |  |  | 0% | 8% | 59.6% | 33% | 33% | 86.4% (active) | 36% | 36% | 68% | 30% | 37% | 85.6% (active) | 7% | 5% | 86.1% (active) |  |
| COc1ccc(Cc2ccccc2C(=O)O)c2ccccc12 | 97% (active) | 96% (active) | 98% (active) | 98% (active) | 99.2% (active) |  |  |  |  |  |  | 96% (active) | 98% (active) | 98.9% (active) | 97% (active) | 98% (active) | 99% (active) | 99.1% (active) |
| O=C(/N=C1\N=Nc2nc(C(C(=O)c3cccs3)c3nc4n(c3O)/C(=N/C(=O)Nc3ccc(Cl)cc3)N=N4)c(O)n21)Nc1ccc(Cl)cc1 (configuration not stated) |  |  | -12% | 23% | 63.4% | -1% | 7% | 66.2% | -33% | 7% | 63.6% | -38% | 27% | 66.8% | -27% | 43% | 49.3% |  |
| N#C/C(=C\c1cc(Cl)cc(Cl)c1O)C(/C(C#N)=C/c1cc(Cl)cc(Cl)c1O)c1ccc2c(c1)OCO2 (configuration not stated) |  |  | 48% | 99% (active) | 93.5% (active) | 75% (active) | 100% (active) | 93.2% (active) | 44% | 97% (active) | 91.8% (active) | 74% (active) | 99% (active) | 92.1% (active) | 80% (active) | 99% (active) | 90.8% (active) |  |
| CC12CCC(C(Br)(Br)C1=O)C2(C)C (configuration not stated) | 29% | 60% |  |  |  | 26% | 56% | 72.1% (active) | 22% | 41% | 30.5% | 18% | 74% (active) | 86.8% (active) | 16% | 68% | 88.7% (active) | 40.6% |
| CCN(CC)CCOc1ccc(-c2cc(-c3ccccc3)nc(N)n2)cc1 | 49% | 98% (active) |  |  |  | 44% | 91% (active) | 85.2% (active) | 73% (active) | 93% (active) | 59.3% | 58% | 92% (active) | 81.3% (active) | 55% | 99% (active) | 77.8% (active) | 76.5% (active) |
| O=C(NC1CCN(Cc2ccccc2)CC1)c1ccccc1I |  |  | 38% | 50% | 39.9% | 80% (active) | 81% (active) | 82.6% (active) | 83% (active) | 82% (active) | 81% (active) | 59% | 64% | 74% (active) | 73% (active) | 76% (active) | 80.8% (active) |  |
| NNc1ncc2c(n1)-c1ccccc1OC2 |  |  | 6% | 38% | 18.8% | 14% | 28% | 24.1% | 21% | 33% | 4.1% | 12% | 40% | -1.1% | 13% | 53% | 89.8% (active) |  |
| O=C1OC(C(O)CO)C(O)=C1O (configuration not stated) |  |  |  |  | -25.8% and 0.65% and -15.2% |  |  | -4.15% and -7.6% and 14.5% |  |  | -0.75% and -1.55% and 7.15% |  |  | -1.7% and -0.25% and -0.3% |  |  | 1.6% and 8.75% and 6.45% | -17.1% and 7.7% and 12.5% |
| O=[N+]([O-])c1c(Cl)c(Cl)c(O)c(Cl)c1Cl | 55% | 80% (active) |  |  |  | 75% (active) | 87% (active) | 90% (active) | 31% | 64% | 30.9% | 55% | 75% (active) | 78.2% (active) | 32% | 89% (active) | 70.8% (active) | 76.5% (active) |
| OCCN1CCN(CCCN2c3cc(Cl)ccc3Sc3ccsc32)CC1 | -8% | 98% (active) | 0% | 98% (active) | 98.4% (active) |  |  |  | -7% | 97% (active) | 94.4% (active) | -2% | 97% (active) | 97.6% (active) | -7% | 97% (active) | 98.1% (active) | 98.5% (active) |
| OCC(O)C(O)C(O)CO (configuration not stated) |  |  |  |  | -8.1% and 4.3% and 14% |  |  | -16% and 7.05% and 14.4% |  |  | 4.25% and 2.85% and 13.9% |  |  | -45.7% and -5.45% and 0.05% |  |  | -8.35% and -4.45% and 10% | -5.35% and 10.4% and 7.75% |
| Clc1ccc(C2=NCON=C2c2ccc(Cl)cc2)cc1 |  |  | 7% | 99% (active) | 90.5% (active) | 10% | 99% (active) | 91% (active) | 9% | 98% (active) | 89.5% (active) | 20% | 99% (active) | 90.8% (active) | 7% | 97% (active) | -18.7% |  |
| COC1OC(CO)C(O)C(O)C1O (configuration not stated) |  |  |  |  | -5.2% and 1.65% and -23.1% |  |  | -4.3% and -4.25% and -9.9% |  |  | 16.9% and -53.9% and -37.4% |  |  | -12.3% and 5.7% and -2.25% |  |  | 0.8% and 7.3% and -8.25% | -6.55% and -5.05% and -29.2% |
| CC1(C)CC(=O)C2=C(C1)OC1=C(C(=O)CC(C)(C)C1)C2CC(c1ccccc1)c1ccc(O)c(O)c1O (configuration not stated) |  |  | 6% | -8% | 22.8% | 9% | 2% | 48.3% | 5% | 18% | 28.2% | -11% | -23% | 36% | 30% | 10% | 56% |  |
| O=C(CC(C(=O)O)C(c1ccccc1)[N+](=O)[O-])c1ccccc1 (configuration not stated) |  |  |  |  | -5.4% and -10.8% and 16.7% |  |  | 4.4% and 6.3% and -17.4% |  |  | -67.8% and 15.6% and -18.9% |  |  | -9.65% and 9.1% and 5.6% |  |  | -2.55% and 22.1% and 32.6% | -4.1% and 6.9% and 6.55% |
